NPR2 activator: GC-B (human) receptor activation; P20594; activation, % at 10 µM; HEK293-GC-B cells, CNP EC30, cGMP TR-FRET; 0% at EC30 CNP, 100% saturating CNP; AID 1920062; 370,000 compounds, 0.11% hits;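 active = activation at 10 µM reaching about 35% in either raw or pattern-adjusted values, limit read from the data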
TLR4 MyD88 comp: inhibitors of human TLR4-MyD88 binding; HeLa CL3-4 TLR4/MyD88 BLA complementation, FRET ratio; 200,000 compounds, 0.18% hits; AID 861; inhibition, % at 8.4 µM; in the data active = inhibition above about 25%
Neddylation inh: inhibitors of human cullin neddylation. inhibition, % at 25 µM. 360,000 compounds, 0.58% hits. TR-FRET cullin neddylation, biochemical. P61081+Q13564. AID 651699; in the data active = inhibition above about 36%
Target sequence (P61081 whole entry, looked up): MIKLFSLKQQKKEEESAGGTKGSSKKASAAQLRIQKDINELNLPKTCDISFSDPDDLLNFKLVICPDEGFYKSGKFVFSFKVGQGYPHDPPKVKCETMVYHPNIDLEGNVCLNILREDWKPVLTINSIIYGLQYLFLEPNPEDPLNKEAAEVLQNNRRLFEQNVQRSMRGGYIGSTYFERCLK
Target sequence (Q13564 whole entry, looked up): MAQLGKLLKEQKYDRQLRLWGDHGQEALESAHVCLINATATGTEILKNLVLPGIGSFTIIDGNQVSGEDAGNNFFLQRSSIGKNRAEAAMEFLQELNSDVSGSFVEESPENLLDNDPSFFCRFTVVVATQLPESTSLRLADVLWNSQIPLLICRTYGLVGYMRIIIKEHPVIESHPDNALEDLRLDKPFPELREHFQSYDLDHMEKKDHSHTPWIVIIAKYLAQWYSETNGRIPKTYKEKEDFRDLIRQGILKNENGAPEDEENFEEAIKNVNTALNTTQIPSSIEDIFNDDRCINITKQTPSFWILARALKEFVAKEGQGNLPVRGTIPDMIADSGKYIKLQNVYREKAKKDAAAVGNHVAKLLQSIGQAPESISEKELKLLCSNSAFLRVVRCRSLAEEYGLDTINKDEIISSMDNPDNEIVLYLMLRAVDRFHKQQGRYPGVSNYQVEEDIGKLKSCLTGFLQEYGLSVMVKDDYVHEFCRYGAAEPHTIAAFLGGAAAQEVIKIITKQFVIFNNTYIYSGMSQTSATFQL
NPR1 activator: GC-A (human) enzyme activation | P16066 | HEK293 GC-A cells, cGMP TR-FRET, EC30 ANP; 0% at EC30 ANP, 100% saturating ANP | activation, % at 10 µM | 370,000 compounds, 0.14% hits; in the data active = activation above about 40%
TLR9-MyD88 inh: TLR9-MyD88 interaction inhibition; AID 504734; CHO BLA complementation TLR9-MyD88, CCF4 FRET ratio; Q9NR96+Q99836; inhibition, % at 4.98 µM; 340,000 compounds, 0.21% hits;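 active = inhibition above the mean over all tested compounds plus 3 SD, cut at about 21% in these data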
NOD2-RIPK2 inh: inhibitors of human NOD2-RIPK2 interaction. 360,000 compounds, 0.38% hits. inhibition, % at 4.98 µM. CHO BLA complementation NOD2-RIPK2, CCF4 ratio; in the data active = inhibition above about 21%
TLR9-MyD88 cf: TLR9-MyD88 interaction inhibition, confirmation; CHO TLR9/MyD88 BLA complementation, CCF4 FRET ratio; inhibition, % at 4.98 µM; shares compounds with TLR9-MyD88 inh; 680 compounds, 51% hits; AID 540250;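 active = mean inhibition across three repeats above about 21% taken from the earlier screen, limit read from the data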;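 also: blue over green emission ratio reports constitutive TLR9 MyD88 association via BLA complementation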
BLA counter-1: non-selective beta-lactamase inhibitors in TLR9-MyD88 counter-screen | shares compounds with TLR9-MyD88 inh | AID 540251 | CHO-BLA cells, CCF4 FRET ratio, BLA reporter | 680 compounds, 7% hits | inhibition, % at 4.98 µM;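 active = mean inhibition above a 50% cutoff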;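 also: counterscreen of TLR9-MyD88 hits on CMV-driven BLA in CHO-K1 cells; higher means less blue over green ratio so more BLA blockade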
TLR9 CHO cytotox: CHO cell toxicity counter-screen for TLR9-MyD88 inhibitors; shares compounds with TLR9-MyD88 inh; TLR9-MyD88 CHO cells cytotoxicity, luminescence; inhibition, % at 4.98 µM; 680 compounds, 39% hits; in the data active = inhibition above about 11%
NOD2-RIPK2 conf: confirmation of human NOD2-RIPK2 interaction inhibitors. CHO cells, NOD2-RIPK2 BLA complementation, CCF4 FRET. shares compounds with NOD2-RIPK2 inh. 1,200 compounds, 70% hits. inhibition, % at 4.98 µM;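 active = mean inhibition across replicates above a set limit taken from the earlier primary screen, cut at about 21% in these data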
BLA counter-2: NOD2-RIPK2 counterscreen BLA reporter activity. inhibition, % at 4.98 µM. CHO BLA reporter, CCF4 FRET ratio. AID 624371. shares compounds with NOD2-RIPK2 inh. 1,200 compounds, 57% hits;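 active = mean inhibition above the low-control mean inhibition plus three low-control SD, cut at about 11% in these data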
A number is an active result; . = inactive; / = no result given; ! = a repeat was not active. Most compounds without a hit are left out; they make up all but 1.2% or so of the library.

SMILES | NPR2 activator | TLR4 MyD88 comp | Neddylation inh | NPR1 activator | TLR9-MyD88 inh | NOD2-RIPK2 inh | TLR9-MyD88 cf | BLA counter-1 | TLR9 CHO cytotox | NOD2-RIPK2 conf | BLA counter-2
Cc1ccc(Cn2cc(CN(C(C)(C)C)S(=O)(=O)c3ccc(F)cc3Br)nn2)cc1 | . | / | / | . | / | / | / | / | / | / | /
Nc1ccc2c3c(cccc13)-c1ccccc1-2 | . | / | . | . | 61.9 | 67.2 | 58.5 | 54.1 | . | 73.7 | 80.9
CC(C)(C)c1ccc(-n2nc(C(N)=O)c(O)cc2=O)cc1 | . | . | . | . | . | . | / | / | / | / | /
O=C(Nc1cccc2cccnc12)c1ccc2c(c1)OCCO2 | . | . | . | . | . | . | / | / | / | / | /
N#CC1=C(N)Oc2cc(N)ccc2C1c1ccc(Cl)cc1 (configuration not stated) | . | / | . | . | . | . | / | / | / | / | /
O=S1(=O)C=CCN1Cc1cn(Cc2ccccc2)nn1 | . | / | / | . | / | / | / | / | / | / | /
CC1(C(=O)Nc2ccc3c(c2)OCCO3)CN(S(C)(=O)=O)CC(=O)N1CCc1ccccc1F (configuration not stated) | . | / | . | . | / | . | / | / | / | / | /
O=S(=O)(c1ccc(Oc2ncnc3scc(-c4ccccc4)c23)cc1)N1CCOCC1 | . | . | . | . | . | . | / | / | / | / | /
COCOCCn1cc(CN2CCS(=O)(=O)N(Cc3ccc(-c4ccc(Cl)nc4)cc3)C(C(C)C)C2=O)nn1 (configuration not stated) | . | / | . | . | . | . | / | / | / | / | /
COC(=O)N/N=C/c1cc(Br)ccc1O | . | . | . | . | . | . | / | / | / | / | /
O=C1/C(=C\c2cc([N+](=O)[O-])ccc2O)SC(=S)N1Cc1ccc(Cl)cc1 | . | / | . | . | 24 | . | . | . | . | / | /
CC1=Nc2ccc(C)cc2/C1=C/c1c(N)n2oc(C)cc2nc1=O | . | . | . | . | 21.2! | 55.1 | . | . | . | 41.5 | 29.1
Cc1ccc(S(=O)(=O)C=CS(=O)(=O)c2ccc(C)cc2)cc1 | . | / | . | . | 29 | . | 37 | . | 97 | / | /
COc1ccc2oc(=O)c(-c3csc(Nc4cccc(O)c4)n3)cc2c1 | . | . | . | . | 35.8 | 30.6 | . | . | . | 27.9 | 46.7
COc1ccc(NC(=O)c2sc3nc(-c4cccnc4)ccc3c2N)cc1 | . | / | . | . | 34 | . | . | . | . | / | /
COc1ccc(/C=N/Nc2ncnc3c2[nH]c2ccccc23)c(OC)c1OC | . | . | . | . | . | . | / | / | / | / | /
CS(=O)(=O)c1sc(C#N)c2c1C(=O)CC(c1ccccc1)C2 (configuration not stated) | 48.4 | / | . | . | 58.3 | 98.5 | 52.9 | . | 99.7 | 94.1 | 36.1
CC(C)(C)OC(=O)NCC(=O)Oc1cc2oc(=O)cc(-c3ccccc3)c2cc1Cl | . | . | / | . | 47.0 | 36.0 | . | . | . | 43.4 | 48.3
Fc1ccc(Br)cc1C1C=C(c2ccc(Br)cc2)Nc2ncnn21 (configuration not stated) | . | . | . | . | 20.9 | 43.4 | . | . | . | . | .
C=CC[C@@]1(c2ccc(Br)cc2OC)Oc2ccccc2-c2nccnc21 | . | / | / | . | / | / | / | / | / | / | /
CCS(=O)(=O)Nc1ccc(C(=O)c2ccccc2)cc1 | . | . | . | . | 22 | . | . | . | . | / | /
c1cc2c3c(cccc3c1)C(N1CCN(C3=Nc4cccc5cccc3c45)CC1)=N2 | / | . | / | / | / | / | / | / | / | / | /
Cc1cc(C)nc(NC(=O)/C=C/c2ccccc2Cl)n1 | . | . | . | . | . | . | / | / | / | / | /
Oc1ccc2nnc3c(Br)cnn3c2c1 | . | / | . | . | 31.7 | 44.5 | 27.3 | . | . | 60.3 | 57.9
CC(C)(C)c1cc(C2=CSC3=NCCN23)cc(C(C)(C)C)c1O | / | / | . | / | 20.9 | 23.9 | . | . | . | 32.9 | 16.6
SMILES | NPR2 activator | TLR4 MyD88 comp | Neddylation inh | NPR1 activator | TLR9-MyD88 inh | NOD2-RIPK2 inh | TLR9-MyD88 cf | BLA counter-1 | TLR9 CHO cytotox | NOD2-RIPK2 conf | BLA counter-2
Oc1ccc(Cl)cc1/C=C/c1ccc2cccc(O)c2n1 | . | . | . | . | . | . | / | / | / | / | /
CC[C@@]1(O)C(=O)OCc2c1cc1n(c2=O)Cc2cc3c(CN(C)C)c(O)ccc3nc2-1 | . | / | . | 53.0 | 54.1 | 71.6 | 49.3 | 52.2 | 60.4 | 81.2 | 78.5
COc1ccc(Cn2cc(CN3[C@@H](Cc4ccccc4)COc4cc(Br)ccc4S3(=O)=O)nn2)cc1 | . | / | / | . | / | / | / | / | / | / | /
CCn1nc(NC(=O)c2ccco2)c2cc3ccccc3nc21 | . | . | / | . | . | . | / | / | / | / | /
Cc1ccc2nc(-c3cccc(SC4CCCCC4)c3)c(NC3CCCCC3)n2c1 | . | / | / | . | . | . | / | / | / | / | /
COC(=O)C1=CN(Cc2cccs2)C=C(C(=O)OC)C1c1ccc(OC)cc1OC | . | . | / | . | . | . | / | / | / | / | /
CCN1CCN(Cc2c(O)ccc3c2O/C(=C\c2ccccc2)C3=O)CC1 | . | . | . | . | 21.0 | 26.8 | . | . | . | 24.5 | 27.9
CC(C)(C)C(=O)NC(=S)NNC(=O)c1sc2ccccc2c1Cl | / | . | . | / | 30 | . | . | . | 47 | / | /
Cc1ccc(-c2nc3cnccn3c2Nc2c(C)cccc2C)o1 | . | . | . | . | 28.7 | 49.1 | . | . | . | 35.7 | 40.6
Cc1nc(=S)c2ccccc2[nH]1 | . | . | . | . | . | . | / | / | / | / | /
Clc1ccccc1/C=N/NC1=Nc2cccc3cccc1c23 | . | . | . | . | 30.7 | 36.1 | . | . | 11.0 | 30.2 | 29.1
O=C(c1nnsc1S(=O)c1ccc(Cl)cc1)N1CCOCC1 (configuration not stated) | . | . | . | . | 28 | 52 | 31 | . | 101 | 68 | 21
O=C(CN1CCc2onc(-c3cccc(-n4cc(CO)nn4)c3)c2C1=O)N1CCOCC1 | . | / | / | . | / | / | / | / | / | / | /
Fc1cccc(/C=N/Nc2ccc(Cl)nn2)c1 | . | / | . | . | 23 | . | . | . | . | / | /
Cc1c(Cl)c(=O)n2c(=O)c(Cl)c(C)n12 | . | . | / | . | 25.6 | 24.3 | . | . | . | 36.9 | 39.6
CCN(C[C@H]1[C@@H](c2ccc(C3=CCCC3)cc2)[C@H](CO)N1c1nc(C)c(C)s1)S(=O)(=O)c1ccccc1[N+](=O)[O-] | . | / | / | . | / | / | / | / | / | / | /
O=C(c1ccc(F)cc1)N1CCN(c2ccc(N3CCOCC3)nn2)CC1 | . | / | / | . | . | . | / | / | / | / | /

Screening results (PubChem BioAssay)
